Rows were chosen to be rich in hits. Some 21% of all compounds tested hit in one or more screens of this group.
NS1 function inh – qHTS Assay for Inhibitors of Influenza NS1 Protein Function. Potency, µM (titrated, usually from 46.1 µM), without a hit: at the top dose activity, positive = more growth. 0.4% of 270,000 active. AID 2326, 2010; calls by dose curve; also: potency is read from the fitted curve at half-maximal effect; actives are rising curves; nearly all actives have a fitted effect of over 50% in size
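OD600 was taken as the measure of yeast growth restored by compound in an NS1-expressing S. cerevisiae strain. Cells had been washed out of glucose medium and diluted 1:100 into galactose -URA medium, pH 6.0.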
Cycloheximide cs – Cycloheximide Counterscreen for Small Molecule Inhibitors of Shiga Toxin; cell reporter, cycloheximide protein synthesis inhibition counterscreen; max response, %; 12% of 300,000 active; in the data active = max response mostly above about 13%, no sharp cut-off; inactive = mostly below about 14%; also: read at 38.3 µM for the half of the compounds with a filed dose; 0% is about no effect
Shiga inhibitor – A qHTS for Small Molecule Inhibitors of Shiga Toxin; inhibition, % at 38.7 µM; 9.2% of 290,000 active; Vero cells, Shiga toxin protein synthesis inhibition reporter; in the data active = inhibition mostly above about 28%, no sharp cut-off; inactive = mostly below about 43%; also: 0% is about no effect
Pf growth 96h – Primary qHTS for delayed death inhibitors of the malarial parasite plastid, 96 hour incubation | AID 504834, 2011 | Potency, µM (doses to about 28.7 µM), for inactives: at the highest dose activity change, negative = inhibition, hits mostly inhibitors | P. falciparum luciferase reporter growth, 96 h | 6.9% of 320,000 active; also: potency is read from the fitted curve at half-maximal effect; % is scaled to controls: 0 for no effect and ±100 for the full control effect
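Luminescence readout: decreased luciferase signal marks inhibited growth of reporter-expressing P. falciparum in infected red cells (2% hematocrit, 0.05% parasitemia final), exposed to compound two generations (96 h, 37 C, 5% CO2).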
Pf growth 48h – Primary qHTS for delayed death inhibitors of the malarial parasite plastid, 48 hour incubation. P. falciparum luciferase growth in erythrocytes, 48 h. Potency, µM (series often up to 28.7 µM), without a hit: at the highest dose activity change, negative = inhibition, usual class: inhibitors. 5.9% of 310,000 active. AID 504832, 2011; also: potency is read from the fitted curve at half-maximal effect; % is scaled to controls: 0 for no effect and ±100 for the full control effect
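Luminescence readout; reporter = integrated firefly luciferase in P. falciparum. RBC culture at 2% hematocrit, 0.1% parasitemia final, 37 C/5% CO2; decreased signal taken as growth inhibition.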
Giardia FBPA inh – qHTS Assay for Inhibitors of Fructose-1,6-bisphosphate Aldolase from Giardia Lamblia; 0.71% of 290,000 active; Potency, µM (titrated, usually from 59.6 µM), for the others: at the top dose activity, negative = inhibition, usual class: inhibitors; purified Giardia FBPA; A8B2U2; also: potency is read from the fitted curve at half-maximal effect; % is scaled to controls: 0 for no effect and ±100 for the full control effect; nearly all actives have a fitted effect of over 55% in size
Target sequence (A8B2U2 whole entry, looked up): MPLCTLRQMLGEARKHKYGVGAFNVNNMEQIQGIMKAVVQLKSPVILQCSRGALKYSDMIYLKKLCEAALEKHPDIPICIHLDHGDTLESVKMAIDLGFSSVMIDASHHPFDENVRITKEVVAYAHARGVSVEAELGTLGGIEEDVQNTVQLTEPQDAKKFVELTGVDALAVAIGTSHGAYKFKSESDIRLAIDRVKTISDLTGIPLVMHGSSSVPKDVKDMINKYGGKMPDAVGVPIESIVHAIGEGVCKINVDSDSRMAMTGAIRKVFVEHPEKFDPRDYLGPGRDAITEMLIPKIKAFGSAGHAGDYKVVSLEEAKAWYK
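40 nM FBPA preincubated 10 min at RT with compound (up to 57.5 uM final), then substrate plus GAPDH/TPI/NAD/arsenate coupling and diaphorase/resazurin added. Fluorescence read after 20 min at RT, 525/598 nm.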
An asterisk follows results filed as active; [ ] = dose if it differs, or a comment. Unless noted, calls follow the shape of the dose curve; as a rule, active = well fitted curve in the direction sought with a large enough effect; inconclusive = small, poorly fitted or top-dose-only effect, or another doubt; inactive = no such curve, though single readings can be large; an effect the other way counts as inactive or inconclusive.

What do the screens show for `O=C(N/N=C/c1c(O)n(CCc2ccccc2)c(=O)[nH]c1=O)c1ccncc1`?
NS1 function inh: -26.5%; Cycloheximide cs: -6.8; Shiga inhibitor: -14.8; Pf growth 96h: inconclusive; Pf growth 48h: -8.5%; Giardia FBPA inh: 2.6%

Results for Cc1ccsc1C1Nc2ccccc2-c2nc3ccccc3n21 (stereo not given) ?
NS1 function inh: -32.2%; Cycloheximide cs: 76.1*; Shiga inhibitor: 132.3*; Pf growth 96h: 82.3%; Pf growth 48h: 58.6%; Giardia FBPA inh: -22.2%

Results for Cc1ccc(NC(=O)N2CCC(c3ccccc3)C2)cc1C (stereo not given) ?
Cycloheximide cs: 52.6*; Shiga inhibitor: 100.7*; Pf growth 96h: 39.0%[1.15 µM]; Pf growth 48h: 249.9%; Giardia FBPA inh: -11.4%

How did COc1ccc2oc(C(=O)OCC(=O)N(Cc3ccccc3)C(C)(C)C)c(C)c2c1 do in these assays?
NS1 function inh: 23.4%; Cycloheximide cs: -1.8; Shiga inhibitor: -1.4; Pf growth 96h: inconclusive; Pf growth 48h: inconclusive

How did COC(=O)c1ccc(NC(=S)Nc2ccccc2)cc1 do in these assays?
NS1 function inh: 4.5%; Cycloheximide cs: 8.2; Shiga inhibitor: -33.3; Pf growth 96h: 14.4%; Pf growth 48h: 29.4%; Giardia FBPA inh: -9.0%

Results for CCOC(=O)[C@H]1[C@H]2COc3cc(OC)ccc3[C@@H]2N2C(=O)c3cc(F)c(F)cc3NC(=O)[C@@]12C ?
Pf growth 96h: 13.1µM*; Pf growth 48h: inconclusive

Results for CC(NC(=O)CSc1nc2c(c(C(F)(F)F)n1)CCc1ccccc1-2)c1ccccc1 (stereo not given) ?
NS1 function inh: 3.8%; Cycloheximide cs: -1.3; Shiga inhibitor: -8.9; Pf growth 96h: -3.6%; Pf growth 48h: 7.38µM*; Giardia FBPA inh: -12.3%

What do the screens show for `CC(C)(C)SCCNC(=O)COc1ccc(Cl)cc1`?
NS1 function inh: -3.5%; Cycloheximide cs: 11.0*; Shiga inhibitor: -5.6; Pf growth 96h: inconclusive; Pf growth 48h: 6.0%; Giardia FBPA inh: 3.4%

How did Cc1cc(C)n(-c2nc(NCCN(C)C)c3c4c(sc3n2)CCCC4)n1 do in these assays?
NS1 function inh: -4.6%; Cycloheximide cs: 7.7; Shiga inhibitor: -6.2; Pf growth 96h: -2.4%; Pf growth 48h: inconclusive; Giardia FBPA inh: 3.9%

What do the screens show for `COc1cc(-c2noc(CCC(N)=O)n2)cc(OC)c1OC`?
NS1 function inh: -2.0%; Cycloheximide cs: -2.8; Shiga inhibitor: -7.1; Pf growth 96h: 9.28µM*; Pf growth 48h: -5.0%; Giardia FBPA inh: -0.2%

How did COc1ccc(NC(=O)Nc2cccc3ccccc23)cc1S(N)(=O)=O do in these assays?
NS1 function inh: 7.0%; Cycloheximide cs: -2.6; Shiga inhibitor: -9.4; Pf growth 96h: 44.1%; Pf growth 48h: -2.5%; Giardia FBPA inh: -1.1%

What do the screens show for `Cc1cnc(C(=O)OCC(=O)c2ccc(Cl)cc2)cn1`?
NS1 function inh: 3.8%; Cycloheximide cs: 1.0; Shiga inhibitor: -6.5; Pf growth 96h: 37.6%; Pf growth 48h: 0.4%; Giardia FBPA inh: -16.9%

Results for CCc1cccc(NC(=O)c2ccc3c(=O)n4c(nc3c2)CCCCC4)c1 ?
NS1 function inh: -5.1%; Cycloheximide cs: 37.6*; Shiga inhibitor: 75.7*; Pf growth 96h: -14.9%; Pf growth 48h: inconclusive; Giardia FBPA inh: 0.0%

How did CCCN1C(=O)S/C(=C\c2ccc(N3CCOCC3)o2)C1=O do in these assays?
Cycloheximide cs: 40.9*; Shiga inhibitor: 97.6*; Pf growth 96h: -8.9%; Pf growth 48h: -25.5%; Giardia FBPA inh: inconclusive

Results for O=C(COC(=O)/C=C/c1ccc2c(c1)OCO2)NC1CC1 ?
NS1 function inh: -27.9%; Cycloheximide cs: 7.7; Shiga inhibitor: 32.1; Pf growth 96h: 49.1%; Pf growth 48h: 25.0%; Giardia FBPA inh: 3.7%

Results for Cc1nn(-c2ccccc2)c2nc(-c3ccncc3)cc(C(=O)NCc3ccco3)c12 ?
NS1 function inh: 6.7%; Cycloheximide cs: 2.1; Shiga inhibitor: 2.1; Pf growth 96h: 10.4µM*; Pf growth 48h: 3.7µM*; Giardia FBPA inh: 11.7%

What do the screens show for `COc1ccc(CN2CCC(n3nccc3NC(=O)C3CC3)CC2)cc1O`?
NS1 function inh: 4.1%; Cycloheximide cs: -1.8; Shiga inhibitor: -4.0; Pf growth 96h: -21.7%; Pf growth 48h: -4.0%

Assay outcomes: PubChem, National Center for Advancing Translational Sciences (NCATS)
